Screens (PubChem)
KLK7 zymogen act: proKLK7 zymogen activators, primary screen, biochemical, fluorescence intensity; Kallikrein-7 (Homo sapiens), P49862; purified proKLK7, EDANS-DABCYL substrate fluorescence; 100% is mature enzyme control, 0% vehicle; activation, % at 7 µM; 370,000 compounds, 0.9% hits; AID 652039, 2013;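 active means activation above the mean of all tested compounds plus 3 SD, computed per campaign excluding outliers beyond control limits, cut at about 13% in these data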
ADAM10 inh: human ADAM10 inhibitors, primary screen, biochemical, QFRET, HTS; recombinant ADAM10, EDANS/DABCYL FRET peptide cleavage, 3 h; inhibition, % at 7 µM; 370,000 compounds, 0.62% hits;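 active means inhibition above a per-campaign cutoff equal to the mean of compounds falling between control-based bounds plus 3 SD, cut at about 20% in these data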;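 further: 0% = DMSO wells while the 100% control is not disclosed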
PLCb3 inh: human PLC-beta3 inhibitors, primary screen, biochemical, fluorescence. 1-phosphatidylinositol 4,5-bisphosphate phosphodiesterase beta-3 (Homo sapiens), Q01970. Purified PLC-beta3, fluorogenic substrate. inhibition, % at 12.2 µM. AID 720704, 2013. 370,000 compounds, 0.18% hits; in the data active means inhibition above about 11%;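 further: 0% = median of compound wells on plate and 100% = full blocker control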
Target sequence (Q01970 whole entry, looked up): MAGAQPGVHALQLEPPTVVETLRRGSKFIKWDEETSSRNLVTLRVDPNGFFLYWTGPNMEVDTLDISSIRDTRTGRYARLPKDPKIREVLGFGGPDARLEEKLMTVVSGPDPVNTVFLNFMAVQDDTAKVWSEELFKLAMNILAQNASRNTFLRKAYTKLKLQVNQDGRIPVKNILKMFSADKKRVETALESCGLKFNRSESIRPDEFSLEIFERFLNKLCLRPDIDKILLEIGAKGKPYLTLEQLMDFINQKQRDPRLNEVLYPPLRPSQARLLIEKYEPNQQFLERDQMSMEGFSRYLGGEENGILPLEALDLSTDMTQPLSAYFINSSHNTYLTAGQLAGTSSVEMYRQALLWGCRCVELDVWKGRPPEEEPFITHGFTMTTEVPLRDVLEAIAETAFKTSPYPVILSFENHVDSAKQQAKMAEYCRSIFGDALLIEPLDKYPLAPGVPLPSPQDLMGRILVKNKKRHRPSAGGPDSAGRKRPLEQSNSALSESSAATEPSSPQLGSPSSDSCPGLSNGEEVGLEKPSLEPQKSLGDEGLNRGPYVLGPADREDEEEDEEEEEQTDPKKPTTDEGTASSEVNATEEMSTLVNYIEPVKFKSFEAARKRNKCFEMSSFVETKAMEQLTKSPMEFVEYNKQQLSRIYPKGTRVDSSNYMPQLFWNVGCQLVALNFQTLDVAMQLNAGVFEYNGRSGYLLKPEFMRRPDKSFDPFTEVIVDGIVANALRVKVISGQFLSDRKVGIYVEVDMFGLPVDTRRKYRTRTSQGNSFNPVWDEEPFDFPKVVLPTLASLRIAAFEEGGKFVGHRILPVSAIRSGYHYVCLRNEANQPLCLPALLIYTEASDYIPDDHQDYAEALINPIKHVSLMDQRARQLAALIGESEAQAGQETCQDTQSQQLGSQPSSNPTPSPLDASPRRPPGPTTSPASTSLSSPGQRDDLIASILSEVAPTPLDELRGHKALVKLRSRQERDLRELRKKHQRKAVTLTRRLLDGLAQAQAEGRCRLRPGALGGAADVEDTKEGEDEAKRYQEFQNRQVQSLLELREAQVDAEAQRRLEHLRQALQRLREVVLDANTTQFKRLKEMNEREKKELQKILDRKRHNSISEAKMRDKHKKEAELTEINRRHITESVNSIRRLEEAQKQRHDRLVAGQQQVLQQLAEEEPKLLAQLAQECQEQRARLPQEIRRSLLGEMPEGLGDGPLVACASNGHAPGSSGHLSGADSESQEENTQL
PLC-gamma1 inh: PLC-gamma1 enzyme inhibitors, primary screen, biochemical, fluorescence, purified enzyme | 370,000 compounds, 0.84% hits | AID 720700, 2013 | 1-phosphatidylinositol 4,5-bisphosphate phosphodiesterase gamma-1 (Homo sapiens), P19174 | inhibition, % at 12.2 µM | fluorogenic substrate; in the data active means inhibition above about 9.5%
ADAM17 inh: ADAM17 inhibitors, primary screen, biochemical, QFRET; AID 720648, 2013; recombinant ADAM17, EDANS/DABCYL FRET peptide cleavage; Disintegrin and metalloproteinase domain-containing protein 17 (Homo sapiens), P78536; 370,000 compounds, 0.83% hits; inhibition, % at 6.95 µM;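 active means inhibition above the mean of compounds lying between control limits plus 3 SD, set per campaign, cut at about 8.5% in these data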;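 further: 0% = DMSO-only wells as the low control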
ADAM10 confirm: human ADAM10 inhibitors, confirmation, biochemical, QFRET, triplicate; shares compounds with ADAM10 inh; AID 743208, 2013; 2,100 compounds, 1% hits; ADAM10 QFRET peptide cleavage, EDANS fluorescence; inhibition, % at 6.95 µM;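 active means inhibition above about 20% chosen separately for each screening run, limit read from the data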;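 further: 0% = DMSO wells and 100% = marimastat wells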
ADAM17 ctr: ADAM17 inhibitors, counter-screen for ADAM10 exosite inhibitor project, biochemical, QFRET, high throughput; shares compounds with ADAM10 inh; 2,100 compounds, 0.5% hits; inhibition, % at 6.95 µM; ADAM17 QFRET peptide cleavage, EDANS fluorescence; AID 743214, 2013;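 active means mean triplicate inhibition above the solvent-only control wells' mean plus 3 SD, cut at about 12% in these data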;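 further: 0% = DMSO wells and 100% = marimastat wells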
ADAM10 ctr: ADAM10 inhibitors, counter-screen for ADAM17 exosite inhibitor project, biochemical, FRET, human ADAM10; shares compounds with ADAM17 inh; recombinant ADAM10, EDANS/DABCYL FRET peptide cleavage, 3 h; 2,900 compounds, 47% hits; AID 743256, 2014; inhibition, % at 6.95 µM;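 active means mean inhibition over the triplicate runs exceeds the activity threshold set in the earlier primary screen, cut at about 20% in these data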;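 further: 0% = DMSO wells and 100% = marimastat wells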
ADAM17 confirm: ADAM17 inhibitors, hit retest, confirmation, biochemical, QFRET peptide cleavage | 2,900 compounds, 65% hits | inhibition, % at 6.95 µM | shares compounds with ADAM17 inh | recombinant ADAM17, EDANS/DABCYL QFRET peptide cleavage;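 active means mean inhibition across replicates above the hit cutoff set in the primary screen, cut at about 8.5% in these data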;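 further: 0% = DMSO wells and 100% = marimastat wells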
* marks the source's active call; other numbers are inactive results. Shown are actives, neighbours in structure and some others; about 2.9% of the full set was active somewhere.

`CCc1nc2c(OCCC3CCCCC3)cccn2c1N(C)C(=O)c1cccs1` gave KLK7 zymogen act 0, ADAM10 inh 17, PLCb3 inh 5, PLC-gamma1 inh 6, ADAM17 inh 9.4*, ADAM10 ctr 21* and ADAM17 confirm 12*.
`N#Cc1cccc(NC(=O)OCCCN2CCC3(CCCCC3)C2=O)c1` gave KLK7 zymogen act -1, ADAM10 inh 4, PLCb3 inh -1, PLC-gamma1 inh 0 and ADAM17 inh 1.
Screening OC(COCC(F)(F)C(F)(F)C(F)(F)C(F)F)Cn1c2ccccc2c2ccccc21 (stereo not drawn) returned KLK7 zymogen act -2, ADAM10 inh 34*, PLCb3 inh -50, PLC-gamma1 inh -4, ADAM17 inh 15*, ADAM10 confirm 12, ADAM17 ctr 5, ADAM10 ctr 29* and ADAM17 confirm 19*.
O=C(O)CN(c1cccc(C(F)(F)F)c1)S(=O)(=O)c1ccccc1 was read as KLK7 zymogen act 0, ADAM10 inh 1, PLCb3 inh 1, PLC-gamma1 inh 0 and ADAM17 inh -1.
For N#Cc1cnn2c(-c3cccc(C(F)(F)F)c3)ccnc12 the results were KLK7 zymogen act 9, ADAM10 inh -381, PLCb3 inh inactive, PLC-gamma1 inh -385 and ADAM17 inh -106.
Screening Brc1cccc(CN2CCN(c3ncc(Cc4ccccc4)cn3)CC2)n1 returned KLK7 zymogen act 0, ADAM10 inh -3, PLCb3 inh 3, PLC-gamma1 inh 6 and ADAM17 inh 3.
For COC(=O)[C@]12CCCCC=C1N(Cc1ccc(OC)cc1)C(=O)[C@@H]2CC(=O)NCC1CCCCC1 the results were KLK7 zymogen act 0, ADAM10 inh 4, PLCb3 inh 2, PLC-gamma1 inh -1 and ADAM17 inh -1.
COC(=O)C1=C(C)NC(C)=C(C(=O)OCC2CCCO2)C1c1ccc(Cl)c([N+](=O)[O-])c1 (stereo not drawn) was read as KLK7 zymogen act 0, ADAM10 inh 26*, PLCb3 inh 0, PLC-gamma1 inh 6, ADAM17 inh 4, ADAM10 confirm 2 and ADAM17 ctr 1.
Screening CCC[C@H]1[C@@H](NC(=O)c2cccc(N(C)C)c2)CC[C@@]23CCCN2C(=O)CCC[C@@H]13 returned ADAM10 inh -92, PLCb3 inh -128, PLC-gamma1 inh -95 and ADAM17 inh -24.
`O=S1(=O)CCOC[C@H](Cc2ccccc2)N1Cc1cccc(C(F)(F)F)c1` gave KLK7 zymogen act -1, ADAM10 inh 0, PLCb3 inh 4, PLC-gamma1 inh 3, ADAM17 inh 11*, ADAM10 ctr 10 and ADAM17 confirm 5.
Screening Cc1cccc(C2=NN(c3ccc(Br)cc3)[C@@H](C(=O)N3CCOC3=O)[C@@H]2C)c1 returned KLK7 zymogen act -13, ADAM10 inh -283, PLCb3 inh -180, PLC-gamma1 inh -129 and ADAM17 inh -84.
